Experimental data from PubChem BioAssay (EPA / NIEHS).
Results filed as inconclusive are left out. Active and inactive are the calls of the source. Rule for the calls: active = hit-call score of the fitted dose curve at least 0.9, where 1 is the maximum; inconclusive = response in the unintended direction; inactive = score below 0.9.

Assay: ATG_GAL4_TRANS: Attagene TRANS-FACTORIAL HepG2 Assay for GAL4 (Internal Marker) (AID 2282976)
Settings: HepG2 Attagene TRANS GAL4 internal marker reporter
Method: ATG_TRANS is a cell-based, multiplexed-readout assay that uses HepG2, a human liver cell line, with measurements taken at 24 hours after chemical dosing in a 24-well plate.ATG_GAL4_TRANS is one of 30 assay component(s) measured or calculated from the ATG_TRANS assay. It is designed to make measurements of mRNA induction, a form of inducible reporter, as detected with fluorescence intensity signals by Reverse transcription polymerase chain reaction (RT-PCR) and Capillary electrophoresis technology.Data from the assay component ATG_GAL4_TRANS was analyzed into 1 assay endpoint. This assay endpoint, ATG_GAL4_TRANS, was analyzed in the positive analysis fitting direction relative to DMSO as the negative control and baseline of activity. Using a type of inducible reporter, measures of mRNA for gain-of-signal activity can be used to understand the background control at the transcription factor-level as they relate to the gene . Furthermore, this assay endpoint can be referred to as a secondary readout, because this assay has produced multiple assay endpoints where this one serves a background control function. To generalize the intended target to other relatable targets, this assay endpoint is annotated to the background measurement intended target family, where the subfamily is baseline control.
Human liver HepG2 cells are transiently transfected with multiple reporter transcription units (MRTUs) in 6-well plates using FuGene 6 reagent (Roche; 3 ml FuGene/1 mg DNA). The MRTU constructs are regulated by a cis-regulating element (promoter). […] A major difference between the CIS and TRANS system is that in CIS activities of endogenous TFs are measured, whereas the TRANS assay evaluates changes in activities of exogenous, chimeric NR-Gal4 proteins. […] At the end of 24 hour incubation, total RNA was isolated using TriZol reagent (Invitrogen). The isolated RNA is then reverse-transcribed using oligo(dT) primer and Mo-MLV reverse transcriptase (Invitrogen) with DNAse I (Ambion) treatment for 30 min. The one-tenth of the produced cDNA was amplified by PCR using Taq DNA polymerase (Invitrogen) and two reporter sequence-specific primers. The PCR products were fluorescently labeled by primer extension with 6-arboxyfluorescein (6-FAM) 5'-labeled reporter sequence-specific primer (2 min at 95 C, 20 s at 68 C and 10 min at 72 C) and these products were digested with 5U of HpaI (New England Biolabs) for 2h at 37 C. The fragments were purified using Qiaquick PCR columns (Qiagen), analyzed on an ABI 3130xL genetic analyzer (Applied Biosystems) with peak positions identified by using a set of X-rhodamine (ROX)-labeled MapMarker1000 molecular weight standards (BioVentures). The raw capillary electrophoresis data was processed using Attagraph software (Attagene).

SMILES	outcome
CC(C)(C)OOC(C)(C)C	inactive
FC(F)(F)c1ccc(Cl)cc1	inactive
CCCCOCCOP(=O)(OCCOCCCC)OCCOCCCC	inactive
CCOP(=S)(S)OCC	inactive
CC(O)C#N (stereo not given)	inactive
O=NN1CCCC1	inactive
c1ccc2c(c1)Nc1ccccc1S2	inactive
CC(C)CBr	inactive
CCOP(=O)(O)C(N)=O	inactive
CC(C)(C)N(NC(=O)c1ccc(Cl)cc1)C(=O)c1ccccc1	inactive
C=C(C)C(=O)OCC1CO1 (stereo not given)	inactive
COCCOCCO	inactive
Cc1ccc(N)cc1N	inactive
NC(=O)C(F)(F)C(F)(F)F	inactive
NNC(N)=S	inactive
CCCCCCCc1ccc(O)cc1	inactive
CC(=O)CCc1ccc2c(c1)OCO2	inactive
CCCCOCC1CO1 (stereo not given)	inactive
O=P(Oc1ccccc1)(Oc1ccccc1)Oc1ccccc1	inactive
Nc1ccc2ccccc2c1	inactive

SMILES	outcome
CCOC(=O)c1ccccc1C(=O)OCC	inactive
CC(C)Nc1ccc(Nc2ccccc2)cc1	inactive
OCC(F)(F)OC(F)(F)C(F)(F)OC(F)(F)C(F)(F)OC(F)(F)F	inactive
Nc1ccc([N+](=O)[O-])cc1Cl	inactive
C/C(=N\NC(=O)Nc1cc(F)cc(F)c1)c1ncccc1C(=O)O	inactive
Cc1ccc(O)cc1C	inactive
N#Cc1cc([N+](=O)[O-])ccc1N	inactive
CC(Cc1ccc(OCC(=O)O)cc1)NCC(O)c1csc(C(F)(F)F)n1 (stereo not given)	inactive
CCNc1nc(Cl)nc(NC(C)(C)C)n1	inactive
CCC(C)(C)c1ccc(O)cc1	inactive
C=CC(=O)OCC(F)(F)C(F)F	inactive
Cc1ccc(C(=O)Cl)cc1	inactive
CCCCc1ccc(O)cc1	inactive
CC(O)C(F)(F)C(F)(F)F (stereo not given)	inactive
Cc1ccc([N+](=O)[O-])cc1C	inactive
CCOP(=S)(OCC)SCS(=O)(=O)CC	inactive
O=C(O)C(Cl)Cl	inactive
CCCCN(CCCC)SN(C)C(=O)Oc1cccc2c1OC(C)(C)C2	inactive
O=C(O)C(F)(OC(F)(F)C(F)(F)C(F)(F)F)C(F)(F)F (stereo not given)	inactive
Oc1ccccc1Br	inactive
